# Many of the other results were omitted from the sample, so hits are more common in it than they were.
# PI4K2A block – qHTS for small molecular inhibitors of PI4K2A. 420,000 tested, 0.13% active. purified PI4K2A, ADP-Glo luminescence, 1 h; stronger effect = lower value. Phosphatidylinositol 4-kinase type 2-alpha (Homo sapiens), Q9BTU6. activity change, negative = inhibition, % at 76.9 µM. AID 1346378, 2018; in the data active = activity change below about -50%; inconclusive = mostly about -30% to -49%;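 note: -100% = wells without enzyme as full effect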
#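 In this quantitative HTS, ADP production by PI4K2A was quantified luminescently after 1 h at ambient temperature; 100 microM adenosine served as plate-quality control.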
# PI5P4Ka inh – qHTS for Inhibitors of phosphatidylinositol 5-phosphate 4-kinase (PI5P4K); Phosphatidylinositol 5-phosphate 4-kinase type-2 alpha (Homo sapiens), P48426; PI5P4Kalpha enzyme, ADP-Glo luminescence, 60 min; stronger effect = lower value; max response, %; 330,000 tested, 1.2% active; active = max response of -50% or lower; inconclusive = between -30% and -50%; inactive = -30% or higher; note: value at the top dose of about 77 µM
# Target sequence (P48426 whole entry, looked up): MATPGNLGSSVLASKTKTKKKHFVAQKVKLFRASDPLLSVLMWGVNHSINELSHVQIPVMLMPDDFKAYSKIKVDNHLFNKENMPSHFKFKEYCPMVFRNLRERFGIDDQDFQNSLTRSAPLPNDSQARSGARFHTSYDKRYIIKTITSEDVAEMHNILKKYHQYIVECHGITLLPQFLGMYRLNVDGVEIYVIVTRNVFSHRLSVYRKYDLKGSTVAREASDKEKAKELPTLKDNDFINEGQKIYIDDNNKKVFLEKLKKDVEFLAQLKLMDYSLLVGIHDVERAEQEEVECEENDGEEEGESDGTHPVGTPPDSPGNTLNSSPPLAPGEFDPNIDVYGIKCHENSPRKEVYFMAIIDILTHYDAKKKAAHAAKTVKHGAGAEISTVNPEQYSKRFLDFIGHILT
#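 Enzyme plus substrate dispensed, test compounds pinned in, then ATP (5 microM final) added. After 60 min at RT, ADP-Glo reagent 1 for 45 min and reagent 2 for 30 min preceded luminescence imaging.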
# Tb PGK inh – qHTS Assay to Find Inhibitors of Phosphoglycerate Kinase; PGK/GAPDH coupled, Kinase-Glo luminescence, 60 min; Potency, µM (doses to about 57.5 µM), for the others: at the highest dose activity change, negative = inhibition, hits mostly inhibitors; 380,000 tested, 0.043% active; AID 602233, 2012; note: potency is the fitted concentration of half-maximal effect; nearly all actives have a fitted effect of over 60% in size
#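 Luminescent ATP detection (Kinase-Glo Plus) follows a 60-minute room-temperature incubation, with wells lacking PGK as controls. Buffer: 100 mM TEA (pH 7.6), 5 mM MgCl2, 0.01% Tween-20. Coupling enzyme GAPDH (100 nM final) supplies unstable 1,3-BPG in-well.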
# Pin1 inhibitor – qHTS Assay to Find Inhibitors of Pin1. Peptidyl-prolyl cis-trans isomerase NIMA-interacting 1 (Homo sapiens), Q13526. Pin1 FP peptide displacement, HiFluor488, 10 min. Potency, µM (top dose mostly 115 µM), for inactives: top-dose activity, negative = inhibition, usual class: inhibitors. 390,000 tested, 0.009% active. AID 504891, 2011; active = well fitted inhibition curve with a large enough effect in the polarisation, with a control signal flat, not every such curve was filed as active; inconclusive = small, poorly fitted or top-dose-only effect, or effect the other way, or a change in a side signal; inactive = no such curve, though single readings can be large or run the other way; the % refers to the polarisation; note: potency is the fitted concentration of half-maximal effect
# ADP-Glo interf – qHTS for Inhibitors of PI5P4K: ADP-Glo counter assay; shares compounds with PI5P4Ka inh; ADP-Glo detection counter-screen, luciferase luminescence, no enzyme; Potency, µM (highest dose often 76.9 µM), without a hit: at the top dose activity change, negative = inhibition, most hits filed as inhibitors; 1,100 tested, under 10 active; AID 743285, 2014
# Numbers without * were called inactive; i = inactive; ? = inconclusive; . = no result given. Unless noted, calls come from the whole dose curve; as a rule, active = well fitted curve in the direction sought with a large enough effect; inconclusive = small, poorly fitted or top-dose-only effect, or another doubt; inactive = no such curve, though single readings can be large; an effect the other way counts as inactive or inconclusive. Unless noted, % is set by controls: 0 for no effect and ±100 for the full control effect.
SMILES,PI4K2A block,PI5P4Ka inh,Tb PGK inh,Pin1 inhibitor,ADP-Glo interf
O=C(c1ccc(Br)cc1)c1cc2ccc(O)cc2oc1=O,0.2,-62.7*,-11.1%,-5.9%,-5.1%
CCN1CCN(Cc2ccc(NC(=O)c3ccc(C)c(NC(=O)c4csc(-c5ccncc5)n4)c3)cc2C(F)(F)F)CC1,-0.8,-64.9*,-9.7%,8.8%,4.2%
COc1cc(S(N)(=O)=O)cc(C(=O)O)c1OC,3.5,.,.,.,.
CCCc1c(C(=O)N/N=C/c2c[nH]c3ccccc23)nnn1-c1nonc1N,-0.1,-0.3,3.9%,.,.
O=C1NN=C2CCCCCC12 (centres undefined),-9.8,-5.9,-8.4%,.,-0.6%
Clc1ccc(N=c2ssnc2Cl)nc1,-17.3,-22.6,0.6%,-2.2%,.
COCCCN(C(=O)c1cc2c(s1)CCC2)c1c(N)n(Cc2ccccc2)c(=O)[nH]c1=O,-5.4,?,-6.8%,?,.
O=C(CN1C(=O)c2cccc3cccc(c23)C1=O)NCCN1CCOCC1,-2.0,0.9,-5.8%,-2.6%,.
Nc1nc(NCc2ccccc2)nc(Nc2cccc(F)c2)c1[N+](=O)[O-],2.3,.,-4.1%,-1.1%,.
CCCN(C(=O)c1cc2c(s1)CCC2)c1c(N)n(Cc2ccccc2)c(=O)[nH]c1=O,-6.0,-66.4*,-5.7%,?,1.5%
Cc1cc(Br)cn2c(Cc3ccsc3)c(-c3ccco3)nc12,-26.5,-90.1*,.,.,-2.1%
Cc1ccc(-n2ncc(C#N)c2N)cc1,3.6,1.6,0.5%,-0.3%,.
COc1cc(Cl)c(C)cc1NC(=O)CSc1sc2c(O)cc(=O)[nH]c2c1C#N,-8.2,-72.7*,-4.2%,?,-5.9%
Cc1ccccc1-n1c(SC/C(O)=C(\C#N)c2nc3ccccc3[nH]2)nnc1-c1ccncc1,3.0,?,0.1%,13.2%,.
CCOC(=O)CN1C(=O)N[C@@H](c2ccccc2)C(C(=O)OC)=C1C,3.7,-0.6,-0.3%,-12.6%,.
O=C(/C=C/c1ccco1)NC(=S)Nc1cccc(C(=O)O)c1,-12.2,-74.0*,?,?,.
C=CCn1c(SCC(=O)Nc2c(C)n(C)n(-c3ccccc3)c2=O)nc2scc(-c3ccccc3)c2c1=O,2.1,5.0,-2.7%,?,.
COc1cc(OC)c(C2CC(=O)N3CN(c4ccc(C)cc4)CSC3=C2C#N)cc1OC (centres undefined),-3.5,-76.5*,2.6%,-7.9%,-4.9%
O=C(COC(=O)C1CCCCC1)Nc1ccccc1OC(F)F,2.2,-68.0*,-2.2%,-1.4%,-4.6%
Cc1ccccc1NC(=O)Cc1nc(COC(=O)c2ccc(Cl)nc2)cs1,-0.8,0.6,-0.5%,10.6%,.
COc1cc(/C=C/C(=O)O[C@H]2CC[C@]34C[C@]35CC[C@]3(C)[C@@H]([C@H](C)CCC=C(C)C)CC[C@@]3(C)[C@@H]5CC[C@H]4C2(C)C)ccc1O,2.1,.,.,.,.
O=C1N/C(=C\c2ccc(O)cc2)C(=O)c2ccccc21,-50.2*,.,-14.8%,3.7%,.
Cc1ccc2nc(/C(C#N)=C/c3ccc(-c4ccccc4C(=O)O)o3)[nH]c2c1,-4.9,?,-14.8%,?,.
C=CCn1c(SCC(=O)Nc2ccc(C(=O)O)cc2)nc2sc(C)c(C)c2c1=O,0.3,-60.0*,-0.7%,2.7%,.
CC(C)(C)c1ccc(C(=O)Nc2ccc(C(=O)OCc3cc(=O)n4ccsc4n3)cc2)cc1,-2.2,.,-5.1%,0.2%,.
CC(=O)Nc1cccc(-c2ccnc3c2CC(C(=O)NCc2cccnc2)O3)c1 (centres undefined),-4.9,4.1,.,.,.
COc1cc(/C=C2\C(=N)N3N=C(S(C)(=O)=O)SC3=NC2=O)ccc1OCCOc1ccc(C)cc1,-3.6,?,-6.2%,5.7%,.
O=C(NCc1ccc(F)cc1)C1CCN(c2cnccn2)CC1,-0.5,-53.5*,-4.7%,5.9%,0.7%
Cc1cccc(NC(=O)CNCC(=O)Nc2cccc(C)c2C)c1C,-4.6,2.2,-8.0%,1.4%,.
O=S(=O)(c1cccc2cccnc12)N1CCC(c2cn3ccccc3n2)CC1,-12.3,.,.,.,.

# Assay outcomes from PubChem.
